Measured values published in PubChem BioAssay AID588477 (NMMLSC, 2011).
The source made the active and inactive calls.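 The calls were made as follows: active = valid curve fit with half-effect dose at most 10 µM and total binding change across doses of 30 points or more; inactive = the rest.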

System: Ras wt
Test: inhibitors of Bodipy-GTP binding across eight GTPases, SAR follow-up, selectivity assay for Cdc42 probe extension project, biochemical, round 1 SAR, Mg buffer, multiplex flow cytometry (AID 588477)
Conditions: GST-GTPase beads; series mostly up to 100 µM

outcome, inactive:
COc1ccc(C2CC(c3ccccc3)=NN2c2ccc(S(N)(=O)=O)cc2)cc1 (stereo not drawn)
NS(=O)(=O)c1ccc(N2N=C(c3ccccc3)CC2c2ccccc2)cc1 (stereo not drawn)
O=C(C#Cc1ccccc1)c1cccc([N+](=O)[O-])c1
